# Measured values from PubChem BioAssay (Tox21).
# Several values for one entry are separate records, joined by “and”; a condition that tells them apart may be missing. Identical values can stand only once. Records with an inconclusive call do not appear. Where a call stands in place of a potency, no number is given. A structure can be active in one record and inactive in another. Activity calls are given as the source filed them. Calls follow the shape of the dose curve; as a rule, active = well fitted activation curve with a large enough effect in the repeat runs; inconclusive = weak or mixed curves; inactive = flat fitted curve, though single readings scatter.
# Experiment: A CellTox Green Cytotoxicity Assay to monitor cytotoxicity in HEK293 cells - 32 hour (AID 1224881); also: nearly all actives have a fitted effect of over 40% in size
# Details: CellTox Green fluorescence; series mostly up to 76.8 µM
# From the text: National Center for Advancing Translational Sciences [NCATS]
# NIH Chemical Genomics Center [NCGC]
# U.S. Environmental Protection Agency [EPA]
# National Institutes of Environmental Health Sciences [NIEHS]
# National Toxicology Program [NTP]
# Cell-based models are critical for drug discovery. Determining the natural cytotoxic effects resulting from test compounds is an essential research activity. A CellTox Green Cytotoxicity Assay to monitor cytotoxicity in real time of continues cell culture during 40 hours of the compound treatment was used to screen Tox21 10K library compounds in Hek293 cells. CellTox Green Cytotoxicity Assay is a nonlytic, homogeneous, biofluorescent method to measure cytotoxicity in cell culture after experimental manipulation. The assay system uses a proprietary asymmetric cyanine dye that is excluded from viable cells but preferentially stains the dead cell's DNA. […] Viable cells produce no appreciable increases in fluorescence. Therefore, the fluorescence signal produced by the binding interaction with dead cell DNA is proportional to cytotoxicity.
# The mixture of Hek293 cell suspension and reagents were dispensed at 600cells/6 ul/well in 1536-well tissue culture treated black solid bottom plates using a Multidrop dispenser. After the assay plates were incubated at a 37 C/5% CO2 incubator for 5 hours, 23 nL of compounds dissolved in DMSO, positive and negative controls was transferred to the assay plate by a pintool work station. The plates were incubated at 37 C for 40 hours. The fluorescence intensity were measured at 0h, 8h, 16h, 24h, 32h and 40h time points using ViewLux plate reader during compound treatment.
# Potency is read from the fitted curve at half-maximal effect.
row,Structure (SMILES),Potency
1,O=c1oc2ccccc2c(O)c1C(CC(O)c1ccc(-c2ccc(Br)cc2)cc1)c1ccccc1 (stereo not given),inactive
2,Nc1ccc(Cl)cc1N,21.9 µM (active)
3,c1ccc(-c2cccc(-c3ccccc3)c2)cc1,inactive
4,OCC(O)CO,inactive
5,Oc1c(Cl)c(Cl)c(Cl)c(Cl)c1Cl,inactive
6,C[C@]12CCC(=O)C(O)=C1CC[C@@H]1[C@@H]2CC[C@]2(C)C(=O)CC[C@@H]12,inactive
7,CCC(C)(c1ccc(O)cc1)c1ccc(O)cc1,inactive
8,CC(C)=CC1C(C(=O)OCc2coc(Cc3ccccc3)c2)C1(C)C (stereo not given),inactive
9,Cc1ccc(N)c(N)c1,inactive
10,Cc1ccc2c(c1N)C(=O)c1ccccc1C2=O,inactive
11,C=C(C)[C@H]1Cc2c(ccc3c2O[C@@H]2COc4cc(OC)c(OC)cc4[C@@H]2C3=O)O1,inactive
12,CCCCC(CC)COC(=O)c1ccc(C(=O)OCC(CC)CCCC)c(C(=O)OCC(CC)CCCC)c1 (stereo not given),inactive
13,Oc1cc(Cl)ccc1Oc1ccc(Cl)cc1Cl,22.4 µM (active)
14,c1ccc(P(c2ccccc2)c2ccccc2)cc1,inactive
15,C=CCN(CC=C)C(=O)C(Cl)Cl,inactive
16,O=[N+]([O-])c1cccc2ccccc12,inactive
17,CC(C)C(=O)OCC(C)(C)C(OC(=O)C(C)C)C(C)C (stereo not given),inactive
18,c1cc(OCC2CO2)ccc1Cc1ccc(OCC2CO2)cc1 (stereo not given),inactive
19,CC(C)(OOC(C)(C)c1ccccc1)c1ccccc1,24.2 µM (active) and 49 µM (active)
20,COP(=O)(OC)OC,inactive

row,Structure (SMILES),Potency
1,O=S(=O)(Oc1ccc(Cl)cc1)c1ccc(Cl)cc1,inactive
2,O=C(O)C(F)(F)C(F)(F)C(F)(F)C(F)(F)C(F)(F)C(F)(F)C(F)(F)F,inactive
3,Oc1cc(Cl)ccc1Cl,inactive
4,CCCCNC(=O)n1c(NC(=O)OC)nc2ccccc21,inactive
5,NNC(=S)NN,inactive
6,O=Cc1ccco1,23.7 µM (active)
7,Cc1cc(Cl)ccc1OCCCC(=O)O,inactive
8,CNC(=O)N(C)c1nnc(C(C)(C)C)s1,inactive
9,N#CCCCl,inactive
10,Oc1ccc(-c2ccccc2)cc1,24.2 µM (active) and inactive
11,COP(=S)(OC)Oc1ccc([N+](=O)[O-])cc1,inactive
12,N#CC(Br)Br,inactive
13,CCc1cccc(CC)c1N(COC)C(=O)CCl,inactive
14,O=P(Oc1ccccc1)(Oc1ccccc1)Oc1ccccc1,inactive
15,CCOC(=S)S,inactive
16,C[C@]12CCC(=O)C[C@@H]1CC[C@@H]1[C@@H]2CC[C@]2(C)[C@@H](O)CC[C@@H]12,38.4 µM (active) and inactive
17,CCN(CC)C(=O)SCc1ccc(Cl)cc1,inactive
18,O=P(O)(O)CCCl,inactive
19,CCOc1cc(C=O)ccc1O,inactive
20,CCC(CC)Nc1c([N+](=O)[O-])cc(C)c(C)c1[N+](=O)[O-],inactive
